Assays:
Assay in all cases: DAPPL (digital affinity profiling via proximity ligation, sequencing); 10 mM Tris-HCl pH 7.5, 50 mM NaCl, 1 mM DTT, 4% glycerol, room temperature, 30 min; GST-TFs on glutathione beads, 16-mer random dsDNA library, 0.1% formaldehyde crosslink after washing; high values mean tight binding
Conditions in all cases: protein: recombinant; tags: N-terminal GST; dsDNA, one strand shown
[1] = biological target: T1, FLI1 (Homo sapiens, UniProt Q01543 1-452)
T1 sequence: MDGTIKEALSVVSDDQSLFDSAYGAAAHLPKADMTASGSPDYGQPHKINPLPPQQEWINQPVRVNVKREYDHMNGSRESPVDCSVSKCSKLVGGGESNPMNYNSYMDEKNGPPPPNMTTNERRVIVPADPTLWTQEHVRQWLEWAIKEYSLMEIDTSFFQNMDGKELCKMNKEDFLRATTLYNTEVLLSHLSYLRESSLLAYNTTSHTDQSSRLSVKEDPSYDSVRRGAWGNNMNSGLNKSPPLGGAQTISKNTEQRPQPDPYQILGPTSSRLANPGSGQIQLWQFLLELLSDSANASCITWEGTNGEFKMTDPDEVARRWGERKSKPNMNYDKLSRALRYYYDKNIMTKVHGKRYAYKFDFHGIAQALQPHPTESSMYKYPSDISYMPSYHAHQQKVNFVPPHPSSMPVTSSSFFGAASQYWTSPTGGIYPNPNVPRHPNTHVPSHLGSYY
Method in brief: (§1)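 Human transcription factors carrying a GST fusion were produced in yeast, bound to glutathione beads, tagged with DNA barcodes and pooled together with a tag-only sample. Each pool was held with 200 nmole of a random double-stranded 16-mer DNA library in Tris/NaCl/DTT/glycerol buffer for 30 min at room temperature, then washed, crosslinked in 0.1% formaldehyde, proximity-ligated with BsaI/T4 ligase (1 h, 37 °C), PCR-amplified and sequenced on an Illumina NextSeq500. Binding signal is the read frequency of each hexamer for a given factor divided by its frequency in the tag-only sample.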

[2] = biological target: T2, ELK1 (Homo sapiens, UniProt P19419 1-428)
T2 sequence: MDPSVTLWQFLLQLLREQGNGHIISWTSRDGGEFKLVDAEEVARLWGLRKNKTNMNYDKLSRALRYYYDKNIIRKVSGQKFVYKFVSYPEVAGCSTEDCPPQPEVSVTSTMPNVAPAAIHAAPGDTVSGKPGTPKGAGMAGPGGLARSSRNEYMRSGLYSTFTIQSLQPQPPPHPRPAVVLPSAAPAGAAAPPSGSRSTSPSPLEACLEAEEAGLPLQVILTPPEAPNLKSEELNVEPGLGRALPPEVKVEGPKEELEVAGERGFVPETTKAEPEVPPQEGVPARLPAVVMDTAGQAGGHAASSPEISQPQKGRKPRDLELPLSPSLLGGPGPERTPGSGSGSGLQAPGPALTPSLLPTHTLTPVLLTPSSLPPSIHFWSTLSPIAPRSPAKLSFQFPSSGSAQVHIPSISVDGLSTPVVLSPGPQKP
Method in brief: as §1

[3] = biological target: T3, GABPA (Homo sapiens, UniProt Q06546 1-454)
T3 sequence: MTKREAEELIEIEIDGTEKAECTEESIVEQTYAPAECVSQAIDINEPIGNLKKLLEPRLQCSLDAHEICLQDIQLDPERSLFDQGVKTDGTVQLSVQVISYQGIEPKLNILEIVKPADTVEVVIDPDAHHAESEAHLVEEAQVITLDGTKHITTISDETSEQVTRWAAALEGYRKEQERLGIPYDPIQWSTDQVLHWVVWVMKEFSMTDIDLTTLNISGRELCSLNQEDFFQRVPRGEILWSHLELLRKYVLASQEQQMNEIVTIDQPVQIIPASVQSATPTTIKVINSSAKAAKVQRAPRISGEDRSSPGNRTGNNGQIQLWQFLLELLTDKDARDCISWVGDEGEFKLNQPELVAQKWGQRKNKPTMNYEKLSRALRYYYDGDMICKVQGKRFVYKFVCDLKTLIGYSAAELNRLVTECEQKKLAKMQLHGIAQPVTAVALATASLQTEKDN
Method in brief: as §1

[4] = biological target: T4, ERG (Homo sapiens, UniProt P11308 1-479)
T4 sequence: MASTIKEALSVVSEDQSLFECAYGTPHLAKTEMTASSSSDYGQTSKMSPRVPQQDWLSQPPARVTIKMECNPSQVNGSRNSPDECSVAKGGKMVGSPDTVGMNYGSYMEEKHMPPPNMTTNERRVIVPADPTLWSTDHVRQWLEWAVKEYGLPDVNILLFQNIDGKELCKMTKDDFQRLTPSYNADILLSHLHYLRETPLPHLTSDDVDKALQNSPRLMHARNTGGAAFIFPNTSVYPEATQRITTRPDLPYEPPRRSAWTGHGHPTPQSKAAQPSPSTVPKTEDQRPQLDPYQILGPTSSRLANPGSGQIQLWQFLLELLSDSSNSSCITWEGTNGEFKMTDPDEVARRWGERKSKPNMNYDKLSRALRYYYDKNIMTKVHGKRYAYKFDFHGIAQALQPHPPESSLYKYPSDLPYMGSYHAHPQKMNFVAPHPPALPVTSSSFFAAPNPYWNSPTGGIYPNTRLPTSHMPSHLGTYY
Method in brief: as §1

[5] = biological target: ELF1 (Homo sapiens, UniProt P32519 1-619)
ELF1, sequence (P32519 whole entry): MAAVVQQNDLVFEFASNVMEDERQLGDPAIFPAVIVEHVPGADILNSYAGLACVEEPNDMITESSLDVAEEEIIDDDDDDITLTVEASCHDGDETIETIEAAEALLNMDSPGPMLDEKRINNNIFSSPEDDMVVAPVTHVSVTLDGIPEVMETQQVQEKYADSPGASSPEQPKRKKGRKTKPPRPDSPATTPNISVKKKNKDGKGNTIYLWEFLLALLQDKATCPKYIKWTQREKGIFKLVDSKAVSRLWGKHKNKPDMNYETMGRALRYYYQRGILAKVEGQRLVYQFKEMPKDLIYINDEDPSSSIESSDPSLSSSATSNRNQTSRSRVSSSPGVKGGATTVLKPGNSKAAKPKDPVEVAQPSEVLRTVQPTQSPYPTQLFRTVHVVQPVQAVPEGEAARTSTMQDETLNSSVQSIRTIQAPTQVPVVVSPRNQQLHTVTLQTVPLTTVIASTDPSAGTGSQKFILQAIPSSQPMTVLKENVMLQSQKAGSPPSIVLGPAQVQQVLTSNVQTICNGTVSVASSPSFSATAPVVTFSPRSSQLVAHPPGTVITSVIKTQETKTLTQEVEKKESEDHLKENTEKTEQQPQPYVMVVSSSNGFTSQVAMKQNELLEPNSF
Method in brief: as §1

[6] = biological target: T5, EHF (Homo sapiens, UniProt Q9NZC4 1-300)
T5 sequence: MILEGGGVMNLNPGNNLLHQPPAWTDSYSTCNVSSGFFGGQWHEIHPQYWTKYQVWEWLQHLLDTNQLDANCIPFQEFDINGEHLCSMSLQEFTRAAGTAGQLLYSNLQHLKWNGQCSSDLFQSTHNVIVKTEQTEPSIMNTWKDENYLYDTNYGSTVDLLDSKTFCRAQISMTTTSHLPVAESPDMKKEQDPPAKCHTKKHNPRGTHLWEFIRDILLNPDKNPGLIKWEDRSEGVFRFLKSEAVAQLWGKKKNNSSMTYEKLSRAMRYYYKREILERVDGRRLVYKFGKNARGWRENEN
Method in brief: as §1

[7] = biological target: SPI1 (Homo sapiens, UniProt P17947 1-270)
Method in brief: as §1

[8] = biological target: SPIB (Homo sapiens, UniProt Q01892 1-262)
SPIB, sequence (Q01892 whole entry): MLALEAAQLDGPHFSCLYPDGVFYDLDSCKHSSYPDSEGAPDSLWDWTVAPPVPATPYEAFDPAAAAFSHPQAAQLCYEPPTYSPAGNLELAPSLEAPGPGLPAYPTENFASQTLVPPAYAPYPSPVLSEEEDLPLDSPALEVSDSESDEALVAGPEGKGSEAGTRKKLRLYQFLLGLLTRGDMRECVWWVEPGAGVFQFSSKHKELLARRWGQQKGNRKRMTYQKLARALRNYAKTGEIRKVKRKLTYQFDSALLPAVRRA
Method in brief: as §1

[9] = biological target: T6, ELK3 (Homo sapiens, UniProt P41970 1-407)
T6 sequence: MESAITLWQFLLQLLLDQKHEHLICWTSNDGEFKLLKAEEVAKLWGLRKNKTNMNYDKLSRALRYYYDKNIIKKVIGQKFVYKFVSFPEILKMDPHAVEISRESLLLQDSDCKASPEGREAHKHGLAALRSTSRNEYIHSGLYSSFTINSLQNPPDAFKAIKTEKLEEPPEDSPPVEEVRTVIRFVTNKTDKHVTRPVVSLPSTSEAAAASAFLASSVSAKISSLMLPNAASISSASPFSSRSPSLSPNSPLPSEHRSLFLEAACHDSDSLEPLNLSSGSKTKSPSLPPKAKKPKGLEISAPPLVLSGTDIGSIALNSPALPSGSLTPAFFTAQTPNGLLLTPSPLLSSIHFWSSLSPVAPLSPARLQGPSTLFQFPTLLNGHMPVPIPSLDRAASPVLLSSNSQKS
Method in brief: as §1

[10] = biological target: T7, FEV (Homo sapiens, UniProt Q99581 1-238)
T7 sequence: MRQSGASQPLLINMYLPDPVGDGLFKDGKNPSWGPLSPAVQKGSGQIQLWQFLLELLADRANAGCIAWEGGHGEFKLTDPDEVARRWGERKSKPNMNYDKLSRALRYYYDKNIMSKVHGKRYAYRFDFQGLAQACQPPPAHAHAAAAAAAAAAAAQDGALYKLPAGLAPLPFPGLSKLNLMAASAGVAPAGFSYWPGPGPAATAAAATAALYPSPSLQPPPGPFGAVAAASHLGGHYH
Method in brief: as §1

[11] = biological target: ETV5 (Homo sapiens, UniProt P41161 1-510)
ETV5, sequence (P41161 whole entry): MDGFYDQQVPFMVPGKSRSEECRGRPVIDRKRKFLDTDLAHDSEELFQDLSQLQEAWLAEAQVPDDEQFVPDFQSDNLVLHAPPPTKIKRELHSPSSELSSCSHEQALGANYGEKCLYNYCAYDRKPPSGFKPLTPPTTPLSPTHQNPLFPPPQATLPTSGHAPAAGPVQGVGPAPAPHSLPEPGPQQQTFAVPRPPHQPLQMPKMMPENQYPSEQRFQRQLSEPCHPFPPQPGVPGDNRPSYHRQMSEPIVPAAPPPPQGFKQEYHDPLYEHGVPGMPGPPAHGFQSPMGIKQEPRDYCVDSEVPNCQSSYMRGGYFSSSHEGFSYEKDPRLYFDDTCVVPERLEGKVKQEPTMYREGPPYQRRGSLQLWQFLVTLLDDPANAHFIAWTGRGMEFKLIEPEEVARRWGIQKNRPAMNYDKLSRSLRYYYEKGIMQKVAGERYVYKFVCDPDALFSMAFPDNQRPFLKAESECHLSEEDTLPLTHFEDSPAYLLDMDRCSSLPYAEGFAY
Method in brief: as §1

[12] = biological target: T8, SPIC (Homo sapiens, UniProt Q8N5J4 1-248)
T8 sequence: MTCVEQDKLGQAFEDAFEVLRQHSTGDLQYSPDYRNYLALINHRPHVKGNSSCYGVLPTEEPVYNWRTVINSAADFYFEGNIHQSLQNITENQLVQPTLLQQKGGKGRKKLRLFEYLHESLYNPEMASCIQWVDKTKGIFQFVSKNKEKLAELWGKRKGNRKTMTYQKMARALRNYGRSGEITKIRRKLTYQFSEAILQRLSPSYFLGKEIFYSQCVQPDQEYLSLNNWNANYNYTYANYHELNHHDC
Method in brief: as §1

[13] = biological target: ELF4 (Homo sapiens, UniProt Q99607 1-663)
ELF4, sequence (Q99607 whole entry): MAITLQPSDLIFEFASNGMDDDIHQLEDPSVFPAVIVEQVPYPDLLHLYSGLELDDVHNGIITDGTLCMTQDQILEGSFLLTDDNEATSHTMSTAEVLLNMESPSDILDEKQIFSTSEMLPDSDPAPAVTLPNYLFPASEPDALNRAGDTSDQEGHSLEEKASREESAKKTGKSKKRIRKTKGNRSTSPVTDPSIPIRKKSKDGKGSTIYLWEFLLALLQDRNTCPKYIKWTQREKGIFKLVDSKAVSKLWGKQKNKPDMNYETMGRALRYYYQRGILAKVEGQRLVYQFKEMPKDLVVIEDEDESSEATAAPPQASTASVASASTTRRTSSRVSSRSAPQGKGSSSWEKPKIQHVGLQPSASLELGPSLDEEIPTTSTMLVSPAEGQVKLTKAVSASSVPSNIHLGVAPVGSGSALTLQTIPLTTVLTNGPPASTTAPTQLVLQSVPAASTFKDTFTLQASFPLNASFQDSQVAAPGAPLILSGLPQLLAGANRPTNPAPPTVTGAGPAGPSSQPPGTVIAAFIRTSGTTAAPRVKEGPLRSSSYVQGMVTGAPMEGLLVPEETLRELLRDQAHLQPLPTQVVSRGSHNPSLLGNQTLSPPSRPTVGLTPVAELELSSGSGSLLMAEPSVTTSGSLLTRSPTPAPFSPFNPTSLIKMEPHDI
Method in brief: as §1

[14] = biological target: ETV1 (Homo sapiens, UniProt P50549 1-477)
ETV1, sequence (P50549 whole entry): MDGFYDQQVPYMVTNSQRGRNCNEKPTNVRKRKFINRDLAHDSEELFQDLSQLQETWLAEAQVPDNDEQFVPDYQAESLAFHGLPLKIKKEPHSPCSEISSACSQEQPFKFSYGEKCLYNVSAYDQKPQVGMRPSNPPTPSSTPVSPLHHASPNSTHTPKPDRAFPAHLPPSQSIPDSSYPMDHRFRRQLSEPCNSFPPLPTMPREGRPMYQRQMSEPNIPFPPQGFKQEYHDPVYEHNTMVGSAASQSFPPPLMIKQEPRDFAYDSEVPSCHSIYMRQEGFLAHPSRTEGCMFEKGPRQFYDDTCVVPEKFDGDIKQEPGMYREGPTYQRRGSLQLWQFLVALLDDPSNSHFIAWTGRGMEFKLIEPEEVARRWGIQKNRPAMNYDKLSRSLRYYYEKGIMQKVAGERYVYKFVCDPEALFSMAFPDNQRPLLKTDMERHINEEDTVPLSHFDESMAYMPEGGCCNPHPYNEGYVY
Method in brief: as §1

[15] = biological target: T9, ERF (Homo sapiens, UniProt P50548 1-548)
T9 sequence: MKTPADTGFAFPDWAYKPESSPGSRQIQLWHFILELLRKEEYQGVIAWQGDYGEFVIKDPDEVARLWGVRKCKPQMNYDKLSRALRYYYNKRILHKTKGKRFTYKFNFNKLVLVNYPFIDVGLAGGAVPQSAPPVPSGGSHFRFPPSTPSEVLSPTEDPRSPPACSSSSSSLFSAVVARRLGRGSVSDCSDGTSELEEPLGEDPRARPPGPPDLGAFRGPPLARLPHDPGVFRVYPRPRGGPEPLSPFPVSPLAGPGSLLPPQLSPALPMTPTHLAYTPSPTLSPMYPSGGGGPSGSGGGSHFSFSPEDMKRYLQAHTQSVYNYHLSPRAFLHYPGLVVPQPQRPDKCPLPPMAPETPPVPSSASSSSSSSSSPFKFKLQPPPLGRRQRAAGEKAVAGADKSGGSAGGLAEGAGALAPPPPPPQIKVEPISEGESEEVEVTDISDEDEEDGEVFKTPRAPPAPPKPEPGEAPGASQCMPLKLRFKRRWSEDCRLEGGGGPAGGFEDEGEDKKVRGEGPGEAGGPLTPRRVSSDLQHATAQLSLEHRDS
Method in brief: as §1

[16] = biological target: T10, ETV3L (Homo sapiens, UniProt Q6ZN32 1-361)
T10 sequence: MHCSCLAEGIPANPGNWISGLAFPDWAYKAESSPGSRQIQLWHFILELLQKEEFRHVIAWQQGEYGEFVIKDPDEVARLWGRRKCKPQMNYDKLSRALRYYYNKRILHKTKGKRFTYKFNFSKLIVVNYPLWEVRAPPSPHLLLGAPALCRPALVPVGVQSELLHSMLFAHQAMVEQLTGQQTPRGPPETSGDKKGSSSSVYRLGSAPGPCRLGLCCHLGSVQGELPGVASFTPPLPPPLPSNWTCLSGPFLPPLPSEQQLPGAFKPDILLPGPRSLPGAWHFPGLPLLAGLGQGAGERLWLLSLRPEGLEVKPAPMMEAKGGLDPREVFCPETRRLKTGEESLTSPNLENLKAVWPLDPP
Method in brief: as §1

[17] = biological target: T11, ETS2 (Homo sapiens, UniProt P15036 1-469)
T11 sequence: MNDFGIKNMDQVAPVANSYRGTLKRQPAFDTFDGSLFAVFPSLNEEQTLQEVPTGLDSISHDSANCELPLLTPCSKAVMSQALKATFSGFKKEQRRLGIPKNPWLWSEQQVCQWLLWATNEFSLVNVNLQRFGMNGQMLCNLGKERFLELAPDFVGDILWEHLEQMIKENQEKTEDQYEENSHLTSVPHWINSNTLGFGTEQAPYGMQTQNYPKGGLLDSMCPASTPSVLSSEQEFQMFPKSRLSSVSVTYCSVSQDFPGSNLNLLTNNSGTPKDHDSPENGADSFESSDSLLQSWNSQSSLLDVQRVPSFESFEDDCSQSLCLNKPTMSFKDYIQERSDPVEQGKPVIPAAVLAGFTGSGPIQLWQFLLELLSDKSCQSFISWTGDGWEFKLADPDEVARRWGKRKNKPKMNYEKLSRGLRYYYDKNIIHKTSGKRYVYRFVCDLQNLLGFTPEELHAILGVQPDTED
Method in brief: as §1

[18] = biological target: T12, SPDEF (Homo sapiens, UniProt O95238 1-335)
T12 sequence: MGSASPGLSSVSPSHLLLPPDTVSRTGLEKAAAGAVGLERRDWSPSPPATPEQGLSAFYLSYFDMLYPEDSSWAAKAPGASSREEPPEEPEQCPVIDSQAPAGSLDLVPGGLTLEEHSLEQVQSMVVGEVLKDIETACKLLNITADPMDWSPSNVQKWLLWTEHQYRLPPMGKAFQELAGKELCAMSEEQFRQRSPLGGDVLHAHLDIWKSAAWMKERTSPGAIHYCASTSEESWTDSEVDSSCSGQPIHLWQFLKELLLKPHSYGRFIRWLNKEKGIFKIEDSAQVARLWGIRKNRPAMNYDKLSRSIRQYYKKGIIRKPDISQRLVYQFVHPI
Method in brief: as §1

[19] = biological target: T13, ETV3 (Homo sapiens, UniProt P41162-2 1-143)
T13 sequence: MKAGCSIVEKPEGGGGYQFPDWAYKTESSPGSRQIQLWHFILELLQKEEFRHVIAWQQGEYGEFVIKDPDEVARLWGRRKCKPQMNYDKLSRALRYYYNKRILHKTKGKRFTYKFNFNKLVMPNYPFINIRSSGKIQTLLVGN
Method in brief: as §1

[20] = biological target: ETV6 (Homo sapiens, UniProt P41212 1-452)
ETV6, sequence (P41212 whole entry): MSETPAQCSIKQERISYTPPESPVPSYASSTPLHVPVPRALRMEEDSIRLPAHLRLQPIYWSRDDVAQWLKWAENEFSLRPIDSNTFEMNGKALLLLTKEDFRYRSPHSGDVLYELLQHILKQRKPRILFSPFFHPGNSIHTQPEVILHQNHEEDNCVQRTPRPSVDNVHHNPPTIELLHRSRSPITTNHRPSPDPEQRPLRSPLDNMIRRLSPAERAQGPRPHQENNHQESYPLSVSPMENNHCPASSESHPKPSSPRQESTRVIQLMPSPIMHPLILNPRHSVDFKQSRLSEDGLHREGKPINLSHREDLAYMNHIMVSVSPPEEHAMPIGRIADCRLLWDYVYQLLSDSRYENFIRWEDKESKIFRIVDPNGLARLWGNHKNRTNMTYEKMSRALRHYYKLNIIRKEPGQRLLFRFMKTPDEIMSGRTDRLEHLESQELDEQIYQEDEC
Method in brief: as §1

With TTGGTC the binding signal [1] was 1.16 fold enrichment (6-mer frequency, TF over GST control), the binding signal [2] was 1.17 fold enrichment (6-mer frequency, TF over GST control) and the binding signal [3] was 1.11 fold enrichment (6-mer frequency, TF over GST control). The binding signal [4] was 1.06 fold enrichment (6-mer frequency, TF over GST control), the binding signal [5] was 1.15 fold enrichment (6-mer frequency, TF over GST control) and the binding signal [6] was 1.14 fold enrichment (6-mer frequency, TF over GST control). For the same sequence, the binding signal [7] was 1.08 fold enrichment (6-mer frequency, TF over GST control), the binding signal [8] was 1.05 fold enrichment (6-mer frequency, TF over GST control) and the binding signal [9] was 1.11 fold enrichment (6-mer frequency, TF over GST control). For the same sequence, the binding signal [10] was 1.04 fold enrichment (6-mer frequency, TF over GST control), the binding signal [11] was 1.1 fold enrichment (6-mer frequency, TF over GST control) and the binding signal [12] was 1.12 fold enrichment (6-mer frequency, TF over GST control). The binding signal [13] was 1.13 fold enrichment (6-mer frequency, TF over GST control), the binding signal [14] was 1.17 fold enrichment (6-mer frequency, TF over GST control) and the binding signal [15] was 1.08 fold enrichment (6-mer frequency, TF over GST control). The binding signal [16] was 1.08 fold enrichment (6-mer frequency, TF over GST control), the binding signal [17] was 1.1 fold enrichment (6-mer frequency, TF over GST control) and the binding signal [18] was 1.06 fold enrichment (6-mer frequency, TF over GST control). The binding signal [19] was 1.05 fold enrichment (6-mer frequency, TF over GST control) and the binding signal [20] was 1.06 fold enrichment (6-mer frequency, TF over GST control).
